Consider 13 molecules from PubChem BioAssay.

Where “and” joins values, the source holds several entries; their conditions need not be identical. Identical values can stand only once. Results filed as inconclusive are left out. For part of these data: Entries with a potency or affinity are not part of this list. Calls of active or inactive are those of the source.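 Rule for the calls, unless noted: active = compounds killing one labelled cell type while sparing the other, by normalised counts and ratio limits, not self-fluorescent; inactive = the rest.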

A short description of experiment [1]: differential killing of epithelial or mesenchymal cells, primary screen, imaging, PC-3E GFP, TEM4-18 mCherry, co-culture (AID 1345086).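 For all read-outs here: cells exposed to compound for 72 h before imaging.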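 For red/green cell ratio (normalised): normalised mesenchymal count divided by normalised epithelial count so high means epithelial killing.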 The settings on record: imaging cell counts, at 1 µM; for red/green cell ratio (normalised): actives lie on both sides, counts scaled to control wells, 1 = unselective.
For experiment [2], the target named is Mitogen-activated protein kinase 7 (Homo sapiens) (UniProt Q13164). The experiment is described as follows: ERK5 transactivation activators in reporter cells, primary screen, cell-based, HTS (AID 1508626;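 active = luciferase signal above three times the same-plate solvent-only control wells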;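 note: luciferase driven by Gal4-ERK5 fusion binding five Gal4 sites before minimal TATA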). The note with it: HeLa Gal4-ERK5 transactivation, 18 h, at 5 µM, stronger effect = higher value.
Mitogen-activated protein kinase 7 (Homo sapiens), sequence (Q13164 whole entry, looked up, the tested form may be a part): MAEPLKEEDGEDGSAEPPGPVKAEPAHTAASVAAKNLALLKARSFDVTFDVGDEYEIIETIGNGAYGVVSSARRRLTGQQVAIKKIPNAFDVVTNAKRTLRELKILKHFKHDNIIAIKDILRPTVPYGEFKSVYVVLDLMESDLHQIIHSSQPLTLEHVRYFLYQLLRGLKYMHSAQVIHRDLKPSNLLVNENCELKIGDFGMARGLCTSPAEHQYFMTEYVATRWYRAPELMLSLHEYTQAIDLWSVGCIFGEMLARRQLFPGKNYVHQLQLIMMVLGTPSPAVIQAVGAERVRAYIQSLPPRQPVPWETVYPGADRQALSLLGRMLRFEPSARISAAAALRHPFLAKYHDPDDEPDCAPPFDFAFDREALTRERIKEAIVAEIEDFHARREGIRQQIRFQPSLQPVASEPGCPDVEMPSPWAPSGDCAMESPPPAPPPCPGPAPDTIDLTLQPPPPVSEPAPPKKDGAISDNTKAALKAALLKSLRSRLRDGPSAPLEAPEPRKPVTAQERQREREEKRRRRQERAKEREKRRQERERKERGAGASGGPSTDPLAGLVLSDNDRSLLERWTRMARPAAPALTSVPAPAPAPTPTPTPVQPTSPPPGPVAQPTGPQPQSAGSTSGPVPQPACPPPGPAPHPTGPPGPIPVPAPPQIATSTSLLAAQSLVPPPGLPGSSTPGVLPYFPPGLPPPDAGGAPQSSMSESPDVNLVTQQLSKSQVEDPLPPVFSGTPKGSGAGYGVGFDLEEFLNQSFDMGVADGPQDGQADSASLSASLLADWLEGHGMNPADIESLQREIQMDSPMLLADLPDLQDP
A short description of experiment [3]: polyglutamine-triggered caspase-3 activation inhibitors, cell-based (AID 1583). The settings on record: polyglutamine-induced caspase-3 activation, cell assay; stronger effect = higher value;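 tested at 10 µM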.
Experiment [4] can be described thus: suppressors of polyQ aggregation in yeast, 75Q-TubU reporter (AID 1593). The note with it: Yeast 75Q polyglutamine aggregation reporter.
Experiment [5] can be described thus: rescue of polyQ-huntingtin neuronal dysfunction in worms, whole organism, C. elegans mechanosensory neurons, N-terminal huntingtin (AID 1599). The note with it: touch response, stronger effect = higher value.
Experiment [6] can be described thus: inhibitors of mitochondrial cytochrome c release, biochemical, purified mitochondria (AID 1603).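 Note: mouse liver mitochondria challenged with calcium chloride; signal normalized to the plate average as 100%.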 The note with it: stronger effect = lower value.
Experiment [7] is described as follows: inhibitors of polyQ protein aggregation (AID 1604). The note with it: polyglutamine-induced protein aggregation inhibition assay; stronger effect = higher value; tested at 2.5 µM.
Experiment [8] is described as follows: protection against mutant huntingtin cytotoxicity, PC12 cells, LDH release (AID 1610). The note with it: PC12 mutant huntingtin toxicity, final LDH at 4 uM, stronger effect = lower value. Background: Release of lactate dehydrogenase indicates damage to the cell membrane.
A short description of experiment [9]: enhancers of glutamate uptake in motor neurons, MN-1 cell line (AID 1612).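 Note: tested at 1 µM final; 0% = mean of DMSO vehicle wells on each plate; positive means more glutamate uptake than control and negative means less.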 The settings on record: MN-1 motor neuron cells, stronger effect = higher value.
Experiment [10] in a line: suppressors of polyglutamine aggregation in yeast, 75Q-TubH (AID 1616). The settings on record: S. cerevisiae 75Q-TubH polyglutamine aggregation suppression; stronger effect = higher value.
For experiment [11], the target named is NAD(+) hydrolase SARM1 (Homo sapiens) (UniProt Q6SZW1). The experiment is described as follows: SARM1 TIR NADase inhibitors, cell lysate, NAD-Glo luminescence (AID 1508614;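 active = compound whose remaining NAD level is above about 45 nM, limit read from the data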;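 note: higher remaining NAD means stronger inhibition of SARM1 NADase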). The settings on record: SAM-TIR HEK293T lysate NADase, at 1 µM, stronger effect = higher value.
NAD(+) hydrolase SARM1 (Homo sapiens), sequence (Q6SZW1 whole entry, looked up): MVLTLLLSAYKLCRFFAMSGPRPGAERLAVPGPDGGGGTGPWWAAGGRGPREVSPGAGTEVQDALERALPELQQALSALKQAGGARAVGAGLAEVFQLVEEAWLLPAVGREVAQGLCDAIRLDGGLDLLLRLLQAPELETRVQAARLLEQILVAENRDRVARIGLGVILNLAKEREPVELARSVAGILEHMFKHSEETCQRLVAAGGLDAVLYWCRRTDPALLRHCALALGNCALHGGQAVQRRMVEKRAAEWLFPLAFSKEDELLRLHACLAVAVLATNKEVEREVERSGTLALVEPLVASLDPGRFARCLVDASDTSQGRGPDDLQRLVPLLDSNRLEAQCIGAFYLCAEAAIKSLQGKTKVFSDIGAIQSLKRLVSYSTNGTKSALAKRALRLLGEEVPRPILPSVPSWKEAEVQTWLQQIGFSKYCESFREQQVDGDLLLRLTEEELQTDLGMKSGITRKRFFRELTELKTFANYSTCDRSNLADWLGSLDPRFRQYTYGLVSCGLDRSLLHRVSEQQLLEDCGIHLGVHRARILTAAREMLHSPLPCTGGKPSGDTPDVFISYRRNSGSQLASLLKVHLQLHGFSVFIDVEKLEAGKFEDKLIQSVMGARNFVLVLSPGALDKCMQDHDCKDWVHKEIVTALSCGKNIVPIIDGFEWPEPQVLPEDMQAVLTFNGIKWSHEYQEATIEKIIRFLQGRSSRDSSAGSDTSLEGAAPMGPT
Experiment [12] is described as follows: protection of motor neurons from glutamate death, cell-based, TUNEL DNA degradation staining, MNGlu (AID 1594; call rule not given here). The note with it: glutamate-induced death, at 1 µM, stronger effect = higher value.
Experiment [13] is described as follows: reducers of polyQ inclusions in PC12 cells, cell-based, NGF-treated PC12, GFPQ80 (AID 1614).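 Note: lower means fewer inclusions and 0 means no inclusions at all.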 The settings on record: PC12 NGF-treated GFP-polyQ80 inclusion reduction.
Experiment [14] can be described thus: liver-stage malaria parasite growth inhibition, primary screen, cell-based, HepG2, luciferase luminescence, HepG2 viability (AID 624349; in the data active = parasite load remaining mostly below about 12%, no sharp cut-off; inactive = mostly above about 10%;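 note: 100% = mean of DMSO negative control wells on the same plate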). The note with it: P. berghei liver stage in HepG2, luciferase luminescence, concentration not given here; parasite load remaining: stronger effect = lower value; viability: measured here: HepG2 viability without parasites.
[15] abbreviates: measured here: epithelial PC-3E GFP cell survival.
The mark [16] stands for this setting: measured here: mesenchymal TEM4-18 mCherry cell survival.

Consider `CC(=O)O[C@H]1C[C@@H](O)C(C)(C)C2C[C@@H](OC(C)=O)[C@]3(C)C(CC[C@@]4(C)[C@H](c5ccoc5)OC(=O)C5OC543)[C@]21C` (some centres not stated), for which, in experiment [1], the red/green cell ratio (normalised) is 0.84 (inactive). Further, the normalised cell number amounted to 0.84 in [1] (setting [15]) and 0.7 in experiment [1] (setting [16]). Further, the luciferase signal in experiment [2] was 40 AU (inactive).
Consider `O=c1cc(-c2ccccc2)oc2cccc(O)c12`, for which the red/green cell ratio (normalised) in experiment [1] was 0.94 (inactive). Also, the normalised cell number was 1.1 in [1] (setting [15]) and 1.03 in [1] (setting [16]). Further, the luciferase signal in [2] was 104 AU (inactive).
Consider `OCC(S)CS` (configuration not stated), for which, in [3], the inhibition stood at 11.1%. Further, the score in experiment [4] is -0.34. This molecule also showed a rescue above control in experiment [5] of 28.1. The cytochrome c release ratio in experiment [6] came to 0.92. In [7], this molecule gave an inhibition of aggregation of 68.7%. Besides, the normalised LDH release in experiment [8] was 0.667. Besides, the glutamate uptake change in experiment [9] amounted to 23.2%. In addition, the aggregation suppression score in experiment [10] is -0.815. In experiment [1], the red/green cell ratio (normalised) is 1.01 (inactive). Moreover, the normalised cell number in experiment [1] (setting [15]) amounted to 0.72; in experiment [1] (setting [16]), 0.73. The remaining NAD in [11] was 10 nM (inactive). Also, the luciferase signal in [2] was 92 AU (inactive).
`CC(=O)Oc1cc(OC(C)=O)c2c(c1)O[C@H](c1ccc(OC(C)=O)c(OC(C)=O)c1)[C@@H](OC(C)=O)C2`: in experiment [1], the red/green cell ratio (normalised) was 0.85 (inactive). Also, the normalised cell number stood at 0.98 in experiment [1] (setting [15]) and 0.84 in [1] (setting [16]). In addition, the luciferase signal in experiment [2] is 16 AU (inactive).
For the molecule `COc1ccc(/C=C/C(=O)O)cc1OC`, the red/green cell ratio (normalised) in experiment [1] was 0.97 (inactive) and 0.98 (inactive). In addition, the normalised cell number was 0.93 and 1 in [1] (setting [15]); 0.91 and 0.98 in [1] (setting [16]). Moreover, the luciferase signal in experiment [2] was 52 AU (inactive) and 80 AU (inactive).
`CC(=O)O[C@H]1CC[C@@]2(C)C(C[C@@H](OC(C)=O)[C@]3(C)C2CC[C@@]2(C)[C@H](c4ccoc4)OC(=O)[C@H]4O[C@]423)C1(C)C` (some centres not stated): in [1], the red/green cell ratio (normalised) was 1.12 (inactive). The normalised cell number came out at 1 in [1] (setting [15]) and 1.12 in [1] (setting [16]). In addition, in [2], the luciferase signal was 60 AU (inactive).
Consider `CC1(C)C(=O)C=C[C@@]2(C)C1CC(=O)[C@]1(C)C2CC[C@@]2(C)[C@H](c3ccoc3)OC(=O)[C@H]3O[C@]321` (some centres not stated), for which the red/green cell ratio (normalised) in experiment [1] was 1.47 (inactive). Also, the normalised cell number in experiment [1] (setting [15]) amounted to 0.82; in experiment [1] (setting [16]) it was 1.21. Further, in experiment [2], the luciferase signal is 16 AU (inactive).
On to `Nc1ccc(C(=O)O)c(O)c1` (tested in a mixture with another compound), for which, in [3], the inhibition was -9.55%. In experiment [4], this molecule returned a score of 1.25. Besides, the protection in [12] is 60% (active). In addition, the rescue above control in [5] is -2.24. Also, the cytochrome c release ratio in experiment [6] turned out to be 0.96. This molecule also registered an inhibition of aggregation in experiment [7] of 69%. In addition, the glutamate uptake change in [9] is -12.2%. In addition, the inclusion score in experiment [13] is 2. The aggregation suppression score in experiment [10] worked out at 1.1. Besides, the parasite load remaining in experiment [14] is 155% (inactive). The molecule further returned a viability in experiment [14] of 85.3%. The red/green cell ratio (normalised) in experiment [1] is 0.93 (inactive). The normalised cell number is 1.14 in [1] (setting [15]) and 1.06 in [1] (setting [16]). The remaining NAD in experiment [11] was 10 nM (inactive).
Turning to `COc1cc2c(cc1OC)-c1c(oc3cc(O)cc(O)c3c1=O)CO2`, in [1], the red/green cell ratio (normalised) is 1.08 (inactive). In addition, the values for the normalised cell number in experiment [1] (setting [15]) and in experiment [1] (setting [16]) were 1.02 and 1.09, respectively. Besides, in experiment [2], the luciferase signal was 16 AU (inactive).
As to `O=C(O)/C=C/C=C/c1ccccc1`, the red/green cell ratio (normalised) in experiment [1] was 1.01 (inactive). Further, the normalised cell number in experiment [1] (setting [15]) and in [1] (setting [16]) was 0.93 in each case. Further, the luciferase signal in [2] is 64 AU (inactive).
For `CC(=O)O[C@@H]1CC2C(C)(C)[C@H](O)C=C[C@]2(C)C2CC[C@@]3(C)[C@H](c4ccoc4)OC(=O)C4OC43[C@@]21C` (some centres not stated), in [1], the red/green cell ratio (normalised) was 1.02 (inactive). The normalised cell number in experiment [1] (setting [15]) is 1.17; in [1] (setting [16]) it was 1.19. The luciferase signal in experiment [2] is 56 AU (inactive).
For `C=CC(C1=CC(=O)C=CC1=O)c1ccccc1` (configuration not stated), in that order: 0.88 (inactive), 1.13, 1 and 64 AU (inactive).
On to `COc1ccc(-c2coc3c(O)c(O)c(OC)cc3c2=O)cc1`, for which the red/green cell ratio (normalised) in experiment [1] was 0.97 (inactive). Further, the figures for the normalised cell number in [1] (setting [15]) and in experiment [1] (setting [16]) were 1.12 and 1.09, respectively. Also, the luciferase signal in [2] was 88 AU (inactive).

By inhibition is commonly meant the change of the read-out against control, counted positive when it falls. As a reminder, the viability is a per cent measure of how many cells are alive, often set against a control.
